Screens: PubChem, The Scripps Research Institute Molecular Screening Center
CHRM1 PAM = potentiates human M1 receptor response to acetylcholine. P11229. CHO-K1 hM1, Fluo-8 calcium fluorescence, ACh EC20; 0% = ACh EC20, 100% = maximal ACh. activation, % at 3 µM. 360,000 tested, 0.088% active; in the data active = activation above about 19%, passing the limit was not always enough
Target sequence (P11229 whole entry, looked up): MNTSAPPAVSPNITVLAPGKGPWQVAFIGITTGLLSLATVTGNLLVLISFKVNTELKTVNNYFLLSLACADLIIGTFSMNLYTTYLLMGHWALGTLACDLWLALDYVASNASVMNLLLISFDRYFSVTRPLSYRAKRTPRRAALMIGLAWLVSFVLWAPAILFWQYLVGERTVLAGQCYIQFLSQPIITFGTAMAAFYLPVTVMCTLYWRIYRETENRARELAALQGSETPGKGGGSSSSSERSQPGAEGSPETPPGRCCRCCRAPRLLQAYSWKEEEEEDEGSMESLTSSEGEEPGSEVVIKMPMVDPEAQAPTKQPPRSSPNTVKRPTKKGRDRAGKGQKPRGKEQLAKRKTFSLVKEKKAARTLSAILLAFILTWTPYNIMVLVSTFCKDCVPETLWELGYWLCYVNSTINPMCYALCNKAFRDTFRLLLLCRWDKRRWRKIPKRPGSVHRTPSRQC
M1 PAM parental = counter-screen for M1 PAMs: effect in parental CHO-K1 cells; activation, % at 3 µM; 360,000 tested, 0.02% active; ATP EC20, Fluo-8 calcium fluorescence; 0% at ATP EC20, 100% at ATP max; AID 602247;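 active = activation above the run cutoff, the mean activation of all test compounds plus 3 SD, cut at about 40% in these data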;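 note: peak over basal fluorescence ratio in a 140 s read after ATP addition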
CHO-K1 Ca antag = counter-screen for M1 antagonists: effect in parental CHO-K1 cells; ATP-induced calcium, Fluo-8 fluorescence; 360,000 tested, 0.6% active; inhibition, % at 3 µM;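 active = inhibition above a per-plate cutoff, the plate's mean sample inhibition plus 3 SD, cut at about 24% in these data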;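 note: 0% = DMSO plus EC80 ATP and 100% = DMSO alone without ATP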
M1 ag parental = nonselective activator or artifact in parental CHO-K1 cells; Fluo-8 calcium fluorescence; scaled to maximal ATP response, vehicle zero; activation, % at 3 µM; 360,000 tested, 0.48% active; AID 602248; in the data active = activation above about 15%;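 note: untransfected CHO-K1 host cells lacking M1 receptor as counterscreen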
M1 ag = agonists of human M1 muscarinic receptor | AID 588814 | activation, % at 3 µM | P11229 | CHO-K1 hM1, Fluo-8 calcium fluorescence, agonist mode; 0% DMSO, 100% acetylcholine EC100 | 360,000 tested, 0.33% active;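 active = activation above the run's mean compound activation plus 3 SD, cut at about 16% in these data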;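 note: peak over basal fluorescence ratio within a 140 s kinetic read after compound addition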
CHRM1 antagonist = blocks human M1 muscarinic receptor | 360,000 tested, 1.3% active | inhibition, % at 3 µM | CHO-K1 hM1, Fluo-8 calcium fluorescence, ACh EC80 antagonist | P11229 | AID 588852;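 active = percent inhibition above its own plate's cutoff, namely the mean of that plate's compound wells plus 3 SD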;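 note: peak over basal fluorescence ratio during 140 s after agonist addition; 0% = ACh EC80 plus DMSO and 100% = DMSO alone without agonist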
Active calls of the source: *; . = not tested or not shown. The list is not random: actives were taken first. Their share in the collection is about 2.3%.

SMILES | CHRM1 PAM | M1 PAM parental | CHO-K1 Ca antag | M1 ag parental | M1 ag | CHRM1 antagonist
CCN(CC)CCNC(=O)c1ccc(NC(=O)c2ccccc2-c2ccc(C(F)(F)F)cc2)cc1 | -31.0 | 10.3 | -7.2 | 4.0 | -10.8 | 101.1*
OCC1(Cc2ccccc2Cl)CCN(C/C=C/c2ccccc2)CC1 | -25.6 | 3.5 | 3.5 | 3.4 | -5.1 | 61.7*
C=CCN1C(=O)/C(=C/C=C2/N(CC)c3ccc(S(=O)(=O)N(C)C)cc3N2CC)SC1=S | -0.4 | 14.6 | -10.6 | 8.2 | 17.4* | 7.7
O=C(NCc1ccc(Cl)cc1)C(=O)NCC1OCCCN1S(=O)(=O)c1cccs1 (stereo unspecified) | 0.8 | 2.1 | -12.4 | 2.8 | -2.6 | -2.7
S=c1[nH]nc(-c2ccncc2)n1/N=C/C(Cl)=C\c1ccccc1 | 0.9 | 7.7 | -15.2 | 1.3 | 38.9* | 10.6
COc1ccc(NC(=O)Nc2cccc([N+](=O)[O-])c2)cc1Cl | -10.4 | -3.2 | 30.4* | 13.9 | 2.0 | 15.9
CC(=O)c1sc(N/N=C\c2ccc(Br)cc2)nc1C | 0.3 | 18.4 | -10.5 | 1.1 | -10.4 | -8.1
CCCc1nc2ccccc2c(C(=O)N(CC)CC(=O)NCc2cccs2)c1CC | 0.7 | -5.8 | 10.7 | 7.7 | -5.8 | 5.0
CCCN(C)C1CN(Cc2cn(Cc3ccc(F)cc3)nn2)S(=O)(=O)C1 (stereo unspecified) | . | 4.0 | -10.7 | 0.8 | . | .
CCn1c(CNc2ccccc2Cl)nnc1SCCN1CCCCC1 | -20.8 | 13.4 | -9.2 | 0.3 | -4.4 | 51.2*
CCc1nc2ccc(C(=O)N3CCN(C(C)=O)CC3)cn2c1N(C=O)Cc1ccc(OC)cc1 | 4.3 | 17.5 | -11.3 | 0.4 | -4.9 | -12.3
COc1cccc(CN2CC(C(=O)NCCc3ccc(C)s3)CCC2=O)c1 (stereo unspecified) | 8.9 | -3.1 | 4.7 | 1.4 | -1.1 | -8.2
Cc1cc(C)c[n+](CC(=O)c2ccc(-c3ccccc3)cc2)c1 | -23.4 | 18.3 | -6.7 | 0.0 | -14.0 | 35.6*
COc1cc(C)ccc1OCc1cc(C(=O)N(Cc2c(C)nn(C)c2C)C2CC2)no1 | -11.2 | -5.0 | -1.6 | 18.3* | -3.1 | 13.9
Cc1ccc(C(O)c2ncc(-c3ccccc3C(F)(F)F)[nH]2)cc1F (stereo unspecified) | -0.1 | 16.9 | -14.6 | 1.7 | -2.0 | -9.2
CC(C)CC(OC(=O)c1ccco1)C(=O)NC1CCCC1 (stereo unspecified) | 13.8 | 10.6 | -10.4 | 0.0 | -4.5 | -5.3
Cn1nccc1C(=O)NC1CCCc2c1cnn2-c1ccc(C(C)(C)C)cc1 (stereo unspecified) | -8.4 | -14.6 | 32.6* | 14.2 | 1.0 | 33.7*
CCN1CCN(c2nc(-c3ccccc3)c3ccccc3n2)CC1 | -29.4 | 24.9 | -24.5 | 2.8 | -10.7 | 47.5*
CC(C)(C)c1nnc(NC(=O)c2cccnc2)s1 | 5.5 | 27.2 | -11.6 | 0.4 | -6.5 | -2.1
COCCCNc1ccn2nc(-c3ccc(Cl)cc3)cc2n1 | 5.9 | -4.3 | 24.1* | 1.6 | -0.7 | -11.1
COc1ccccc1NC(=S)N1CCc2cc(OC)c(OC)cc2C1 | -0.7 | -16.6 | 24.4* | -0.1 | -3.0 | -1.4
CCN(CC)c1ccc(-c2nc3cnccc3n2C)cc1 | -19.9 | 5.1 | -1.9 | -0.5 | -6.0 | 38.6*
Cc1ccc(-n2nnnc2CNC(=O)c2ccc3c(c2)OCO3)cc1C | -23.9 | -7.3 | -6.1 | 0.5 | -6.5 | 63.2*
Cc1c(-n2c(SCC(N)=O)nc3ccccc3c2=O)c(=O)n(-c2ccccc2)n1C | 3.4 | 9.1 | -5.6 | -0.5 | -5.5 | 3.3
CN(c1ccccc1)S(=O)(=O)c1cccc(C(=O)OCC(=O)NCc2ccc3c(c2)OCO3)c1 | 1.0 | -13.7 | 20.6 | 1.5 | -6.3 | 3.1
CN1CCC(C2(O)c3ccccc3CSc3sccc32)CC1 (stereo unspecified) | -17.1 | 5.2 | 4.0 | 1.3 | -6.2 | 18.1
O=C(Nc1ccccc1)Nc1ccc2snnc2c1 | -9.0 | 4.9 | 21.0 | 13.6 | 8.9 | 19.6
C/C(=N\NC(=O)c1ccccc1)c1ccc(N2CCOCC2)cc1 | 5.3 | -7.5 | -4.2 | 0.4 | -2.5 | -2.5
